Screening results deposited in PubChem BioAssay by National Center for Advancing Translational Sciences (NCATS).
Compounds with a hit are over-represented: about 13% of the library has one in this group of screens.
FMDV antiviral: blocks foot and mouth disease virus; Potency, µM (series often up to 57.9 µM), for inactives: at the highest dose activity change, negative = inhibition, hits mostly inhibitors; FMDV antiviral cell-based qHTS; 410,000 compounds, 1.2% hits; calls by dose curve; tested in HEK293T cells; also: read-out not given here; potency is read from the fitted curve at half-maximal effect; % is scaled to controls: 0 for no effect and ±100 for the full control effect; nearly all actives have a fitted effect of over 45% in size
Shiga inhibitor: blocks Shiga toxin action in Vero cells; inhibition, % at 38.7 µM; 290,000 compounds, 9.2% hits; AID 2315; Vero cells, Shiga toxin protein synthesis inhibition reporter; in the data active = inhibition mostly above about 28%, no sharp cut-off; inactive = mostly below about 43%; also: 0% is about no effect
HCV inh: blocks hepatitis C virus; Huh7.5.1 HCVcc-Cre infection, luciferase reporter, 44 h; Potency, µM (titrated, usually from 41.8 µM), without a hit: at the highest dose activity change, negative = inhibition, usual class: inhibitors; 340,000 compounds, 3.4% hits; active = well fitted inhibition curve with a large enough effect; inconclusive = small, poorly fitted or top-dose-only effect, or another doubt; inactive = no such curve, though single readings can be large or run the other way; also: potency is read from the fitted curve at half-maximal effect; % is scaled to controls: 0 for no effect and ±100 for the full control effect
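After 44 h co-culture of compound, cells and HCVcc-Cre (~0.5 moi), substrate is added for 15 min at room temperature and luciferase measured over 15 sec. Cells were seeded at 1,000/well and pre-cultured 4 h.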
Marburg entry inh: blocks Marburg virus binding to or entry into cells | Potency, µM (series often up to 37.8 µM), without a hit: at the highest dose activity change, negative = inhibition, usual class: inhibitors | 300,000 compounds, 1.8% hits | Marburg virus pseudotyped entry inhibition, cell reporter; calls by dose curve; tested in HEK293 cells; also: potency is read from the fitted curve at half-maximal effect; % is scaled to controls: 0 for no effect and ±100 for the full control effect
Cycloheximide cs: affects cycloheximide protein synthesis inhibition readout, counter-screen. cell reporter, cycloheximide protein synthesis inhibition counterscreen. 300,000 compounds, 12% hits. max response, %; in the data active = max response mostly above about 13%, no sharp cut-off; inactive = mostly below about 14%; also: read at 38.3 µM for the half of the compounds with a filed dose; 0% is about no effect
LASV entry inh: blocks Lassa virus binding to or entry into cells | Potency, µM (titrated, usually from 37.9 µM), for the others: at the highest dose activity change, negative = inhibition, hits mostly inhibitors | 300,000 compounds, 1.2% hits | Lassa virus pseudotype entry inhibition, cell reporter; calls by dose curve; tested in HEK293 cells; also: potency is read from the fitted curve at half-maximal effect; % is scaled to controls: 0 for no effect and ±100 for the full control effect; nearly all actives have a fitted effect of over 50% in size
Starred values were filed as active, the others as inactive; u = inconclusive; x = no result given; + = active, no number; [ ] = dose if it differs, or a comment.

SMILES	FMDV antiviral	Shiga inhibitor	HCV inh	Marburg entry inh	Cycloheximide cs	LASV entry inh
COc1ccccc1CC(=O)NCC1CCCO1 (stereo unspecified)	3%	10	10%	u	9	3%
COc1cc(-c2cc(-c3ccccc3)nc(SCC(=O)O)c2C#N)cc(OC)c1OC	-1%	15	11%	-10%	0	u
c1cc2c3c(cccc3c1)C(N1CCCCCC1)=N2	-18%	25	-1%	u	16	-12%
COc1ccccc1NS(=O)(=O)c1cccc(C(=O)OCc2nc3ccccc3s2)c1	9%	76*	33%	27%	49*	u
CCCn1c(SCC(=O)Nc2ccc(NC(=O)CC)cc2)nc2c1c(=O)n(C)c(=O)n2C	-16%	-8	-3%	6%[46.1 µM]	-7	13%
COCC(C)NC(=O)CCc1nnc(C2(c3ccc(Cl)cc3)CCC2)o1 (stereo unspecified)	55%	41*	1%	x	30*	x
Cc1ccc(NC(=O)CN(C)C(=O)c2cccc(S(=O)(=O)NCc3ccccc3)c2)cc1	14%	x	15%	u	x	-7%
CCOC(=O)c1sc2ncnc(N3CCN(C(=O)OCC)CC3)c2c1C	16µM*	-9	-30%	-16%	-3	u
O=C(C1CCC1)N1CCc2cc(S(=O)(=O)NCc3ccco3)ccc21	37%	49	1%	u	35*	-3%
Cc1ccc(S(=O)(=O)C(c2ccccc2)c2c(C)noc2C)cc1 (stereo unspecified)	-27%	2	-6%	0.63µM*	-3	0%
CCN(CC(=O)Nc1c(F)cccc1F)C(=O)Cc1ccccc1	1%	17	12%	x	-2	x
CCC(C)Nc1nc(OCC(F)(F)F)nc(OCC(F)(F)F)n1 (stereo unspecified)	2%	-11	u	10%	-2	-2%
C/C(=N/NC(=O)c1ccc(Br)s1)c1ccncc1	52%	31	u	x	16*	x
COc1ccccc1CNc1nc(-c2ccco2)nn1C(=O)c1cc(OC)c(OC)c(OC)c1	11%	x	x	21%[46.1 µM]	x	16%[46.1 µM]
CCN(CC)c1ccc(C(=O)NNC(=O)c2cccn2C)cc1	13%	x	7.1µM*	u	x	-24%
O=C(c1ccc2c(c1)OCO2)C1CCCN(C2CCN(CCc3ccccc3)CC2)C1 (stereo unspecified)	-8%	-16	3.5µM*	7.1µM*	-4	u
CCNc1nc(OCC)nc(N2CCC(Cc3ccccc3)CC2)n1	-16%	-4	-1%	-15%	-2	-8%
Cc1cccc(C)c1OCC(=O)Nc1cccc(NC(=O)c2ccco2)c1	0%	15	11µM*	u	14	u
OC(COCc1ccccc1)CN1CCN(c2ccccc2F)CC1 (stereo unspecified)	2%	-14	4%	18%	0	-28%
O=C(NCc1ccc(Cl)cc1)c1noc2c1CCCCC2	58%	47*	u	u	32*	-19%[14.3 µM]
CCCCS(=O)(=O)C(=C1Nc2ccccc2N1)S(=O)(=O)CCCC	3%	-2	-11%	-4%	6	15%
CC(=O)NCCN=Cc1sc2ccccc2c1O	17%	68*	14%	21%	40*	-5%
CCN1/C(=C\C=C\C2=[N+](CC)c3ccccc3C2(C)C)C(C)(C)c2ccccc21	35µM*	-25	0.56µM*	0.71µM*	-6	0.79µM*
O=C(COC(=O)c1cccnc1Cl)NCc1cccs1	18%	33	25%	-1%[46.1 µM]	37*	4%[46.1 µM]
CC(=O)c1cccc(NC(=O)c2sc(Cl)nc2C)c1	-5%	x	3%	x	12	x
SMILES	FMDV antiviral	Shiga inhibitor	HCV inh	Marburg entry inh	Cycloheximide cs	LASV entry inh
CCOC(=O)c1ncc2[nH]c3ccc(OCc4ccccc4)cc3c2c1COC	16µM*	8	x	x	1	x
CCC1Nc2ncnc(N3CCN(c4ccccn4)CC3)c2N(Cc2ccc(Br)cc2)C1=O (stereo unspecified)	-11%	x	-9%	x	x	x
CCOc1ccc(OCc2cccc(C(=O)N3CCCCCC3)c2)cc1	-72%	+	-34%	u	65*	3.5µM*
O=C(NC1CCCC1)c1cc2c(ccc3ccccc32)o1	2%	60*	u	u	44*	u
C=CCNC(=O)c1cc(-c2ccc(Br)cc2)on1	57%	89*	5%	u	24*	-17%
COc1ccc(OC)c(NC(=O)CN2C(=O)COc3ccc(S(=O)(=O)N4CCCC4)cc32)c1	-10%	-5	-6%	-3%[46.1 µM]	1	14%[46.1 µM]
CC(C)(C)C(=O)NC(Nc1cccc2cccnc12)C(Cl)(Cl)Cl (stereo unspecified)	u	29	u	u	10	u
CC(C)c1nnc(NC(=O)C2CCCO2)s1 (stereo unspecified)	19%	1	1%	x	13	x
O=C(c1ccccc1)c1ccsc1C(=O)c1ccccc1	-7%	x	x	x	x	x
N#CC(CCc1ccc([N+](=O)[O-])cc1)(CCc1ccc([N+](=O)[O-])cc1)C(N)=O	u	x	-27%	u	x	-9%[46.1 µM]
Cc1ccc2nc(N3CCN(Cc4ccc(F)cc4)C3=O)c(C)cc2c1	-16%	41	u	-8%[46.1 µM]	20*	u
COC(=O)N/N=C/c1cn(Cc2ccccc2F)c2ccccc12	-28%	3	-25%	u	11	-27%
CCc1nc2c(OCc3ccccc3)cccn2c1N(C)C(=O)Nc1ccccc1OC	-25%	x	x	x	x	x
O=C(NCCN1CCOCC1)c1c(O)nc2sccn2c1=O	-7%	x	1%	0%[46.1 µM]	x	1%
Cc1ccc(CNC(=O)c2ccc(N3CCc4ccccc43)c([N+](=O)[O-])c2)cc1	6%	30	6.3µM*	u	13	u
O=C(COC(=O)/C=C/c1ccc(Cl)cc1)Nc1cccc(S(=O)(=O)NC2=NCCCCC2)c1	-20%	x	-10%	x	x	x
COC(=O)c1ccc(NC(=S)NNC(=O)c2ccccc2)cc1	21%	42	-7%	-4%[46.1 µM]	26*	7%
Cc1ccc(SCCNC(=O)c2ccc(C)c(S(=O)(=O)Nc3ccccc3C)c2)cc1	x	-16	u	23µM*	-4	10µM*
Cc1nn(Cc2ccccc2)c(C)c1NC(=O)CCCn1nc([N+](=O)[O-])c(Cl)c1C	-8%	-18	-9%	9%	-6	-16%
COc1ccccc1C(=O)Nc1ccc2c(c1)CN(Cc1cnc(C)s1)CC2	u	29*	u	u	12*	10%
Cn1c(SCCOc2ccc(Cl)cc2)nnc1-c1ccncc1	0%	-2	u	-3%	-1	0%
c1ccc(Nc2nc(N3CCCC3)nc(N3CCOCC3)n2)cc1	-18%	x	x	x	x	x
CCN(CC)CCN(Cc1cc2ccc(C)c(C)c2[nH]c1=O)C(=S)NCc1ccco1	4%	7	u	u	-2	5.6µM*
CCOc1ccc(NC(=S)NC(=O)/C=C/c2ccc(Br)cc2)c([N+](=O)[O-])c1	12%	-3	6%	-24%	-2	21µM*
